Results filed as inconclusive are left out. Activity calls are given as the source filed them. The call rests on the fitted dose curve; in most records, active means well fitted curve in the direction sought with a large enough effect; inconclusive means small, poorly fitted or top-dose-only effect, or another doubt; inactive means no such curve, though single readings can be large; an effect the other way counts as inactive or inconclusive.
What was measured:
[1] = target: Calcium and integrin-binding protein 1 (Homo sapiens) (UniProt Q99828); experiment: Primary qHTS for Identification of Calcium Integrin Binding Protein 1 (CIB1) Competitor (AID 1508620);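 further: GST tagged CIB1 binding a fluorescein labelled alphaIIb integrin peptide tracer; top concentration of the series differs between compounds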
Chain of Calcium and integrin-binding protein 1 (Homo sapiens) (Q99828 whole entry, looked up): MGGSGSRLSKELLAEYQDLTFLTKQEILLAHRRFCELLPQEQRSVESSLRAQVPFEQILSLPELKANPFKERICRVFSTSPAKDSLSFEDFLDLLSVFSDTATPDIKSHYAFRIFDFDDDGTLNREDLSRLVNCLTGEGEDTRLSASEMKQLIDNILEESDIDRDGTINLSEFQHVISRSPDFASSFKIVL
In short: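 Fluorescence polarization competition: GST-tagged CIB1 (1 uM final) preincubated with compound 15 min at room temperature, then FITC-labelled alphaIIb peptide (100 nM final) added. After 15 min at room temperature, polarization read at Ex 480/Em 540.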

[2] = Primary qHTS for inhibitors of nuclear receptor binding SET domain protein 2 (NSD2) in an isogenic RCH-ACV NSD2 p.E1099K mutant (9B) (AID 1645876); further: nearly all actives have a fitted effect of over 70% in size
[3] = Primary qHTS for inhibitors of nuclear receptor binding SET domain protein 2 (NSD2) in an RCH-ACV wild type WT cells (2C) (AID 1645877); further: nearly all actives have a fitted effect of over 70% in size
On the % scale 0 is the no-effect control and ±100 the full control effect.

C/C=C(\C)C(=O)OC[C@H]1O[C@@H](O[C@H]2[C@@H](O[C@H]3O[C@H](COC(=O)/C(C)=C/C)[C@@H](O)[C@H](O)[C@H]3O[C@@H]3O[C@H](CO)[C@@H](O)[C@H](OC(=O)/C(C)=C/C)[C@H]3O)O[C@H](COC(=O)/C(C)=C/C)[C@@H](O)[C@@H]2O)[C@H](O)[C@@H](O)[C@@H]1O
inactive: Potency [1] | activity change, negative = viability loss [2] -4.56% [at 9.23 µM] | activity change, negative = cell killing [3] -10.6% [at 9.23 µM]

O=C(O)/C=C/c1ccc2occc2c1O[C@@H]1O[C@H](CO)[C@@H](O)[C@H](O)[C@H]1O
inactive: Potency [1] | Potency [2] | Potency [3]

CCC(C)C(=O)O[C@H]1C[C@](C)(O)[C@]23OC(C)(C)[C@H](C[C@H](OC(=O)c4ccccc4)[C@]2(COC(C)=O)[C@H]1OC(=O)C(C)CC)[C@H]3OC(C)=O (stereo partly specified)
inactive: Potency [1] | Potency [2] | Potency [3]

OC[C@H]1O[C@@H](O[C@H]2[C@H](O)[C@@H](CO)O[C@@H](OCc3ccccc3)[C@@H]2O[C@@H]2OC[C@](O)(CO)[C@H]2O)[C@H](O)[C@@H](O)[C@@H]1O
inactive: Potency [1] | Potency [2] | Potency [3]

CC(C)C1(O)NC(=O)C(CC2(O)c3ccccc3N3C(=O)C(C)(C)NC32)n2c1nc1ccccc1c2=O (stereo unspecified)
inactive: Potency [1] | Potency [2] | Potency [3]

O=C(O)c1ccncc1Nc1nn(CCN2CCC(F)(F)CC2)c2ccc(F)cc12
inactive: Potency [1] | Potency [2] | Potency [3]

OC[C@H]1O[C@@H](OC[C@H]2O[C@@H](OCc3ccccc3)[C@H](O)[C@@H](O)[C@@H]2O)[C@H](O)[C@@H](O)[C@@H]1O
inactive: Potency [1] | Potency [2] | Potency [3]

— PubChem BioAssay (NCATS)
